# An excerpt weighted towards active compounds, which were near 2% of everything screened.
# APOBEC3G inh – blocks human APOBEC3G single-stranded DNA deamination; Q9HC16; recombinant A3G, ssDNA deamination FAM/TAMRA fluorescence; inhibition, % at 20 µM; 330,000 compounds, 0.28% hits; AID 493012;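 active means inhibition of at least 40% at 20 µM, with no more than 30% in the related APOBEC3A deaminase screen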;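 further: plate controls were DMSO wells with A3G for no effect and wells lacking A3G enzyme for full effect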
# APOBEC3A inh – human APOBEC3A DNA deaminase inhibition; recombinant A3A, FAM/TAMRA ssDNA deamination fluorescence; 330,000 compounds, 0.41% hits; inhibition, % at 20 µM; P31941;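 active means at least 40% inhibition at 20 µM here, with at most 30% in a related deaminase screen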;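 further: plate controls were A3A with DMSO for no effect and wells lacking A3A enzyme for full effect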
# GC-A act – GC-A (human) enzyme activation | P16066 | HEK293 GC-A cells, cGMP TR-FRET, EC30 ANP; 0% at EC30 ANP, 100% saturating ANP | activation, % at 10 µM | 370,000 compounds, 0.14% hits | AID 1671463; in the data active means activation above about 40%
# NPR2 activator – GC-B (human) receptor activation; HEK293-GC-B cells, CNP EC30, cGMP TR-FRET; 0% at EC30 CNP, 100% saturating CNP; 370,000 compounds, 0.11% hits; AID 1920062; activation, % at 10 µM; P20594;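 active means activation at 10 µM reaching about 35% in either raw or pattern-adjusted values, limit read from the data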
# Neddyl block – blocks human cullin neddylation | AID 651699 | inhibition, % at 25 µM | TR-FRET cullin neddylation, biochemical | 360,000 compounds, 0.58% hits | P61081+Q13564; in the data active means inhibition above about 36%
# Target sequence (P61081 whole entry, looked up): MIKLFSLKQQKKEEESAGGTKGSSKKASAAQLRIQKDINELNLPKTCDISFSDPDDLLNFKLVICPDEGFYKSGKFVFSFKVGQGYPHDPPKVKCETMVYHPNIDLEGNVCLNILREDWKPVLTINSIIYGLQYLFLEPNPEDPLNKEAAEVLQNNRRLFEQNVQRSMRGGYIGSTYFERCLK
# Target sequence (Q13564 whole entry, looked up): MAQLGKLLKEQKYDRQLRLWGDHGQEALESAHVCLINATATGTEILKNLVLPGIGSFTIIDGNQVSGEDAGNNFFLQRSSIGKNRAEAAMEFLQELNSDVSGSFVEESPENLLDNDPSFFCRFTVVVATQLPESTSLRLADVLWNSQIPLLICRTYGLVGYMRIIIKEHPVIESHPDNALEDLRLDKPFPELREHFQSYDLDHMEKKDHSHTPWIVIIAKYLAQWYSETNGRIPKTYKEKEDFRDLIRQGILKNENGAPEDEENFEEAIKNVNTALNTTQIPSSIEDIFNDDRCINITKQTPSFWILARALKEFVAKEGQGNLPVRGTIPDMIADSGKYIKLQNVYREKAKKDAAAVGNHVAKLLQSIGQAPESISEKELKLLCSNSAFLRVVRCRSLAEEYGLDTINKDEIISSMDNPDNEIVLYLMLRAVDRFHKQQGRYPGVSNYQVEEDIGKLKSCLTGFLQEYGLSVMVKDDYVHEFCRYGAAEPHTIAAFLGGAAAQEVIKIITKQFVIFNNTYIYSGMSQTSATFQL
# PfGluPho inh – PfG6PD (Plasmodium falciparum) enzyme inhibition. PfGluPho enzyme, NADPH resazurin-diaphorase fluorescence. inhibition, % at 20 µM. 350,000 compounds, 0.78% hits. AID 504690;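 active means inhibition reaching at least a set limit at 20 µM in the primary screen, cut at about 59% in these data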;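 further: 0% = DMSO wells with substrate and 100% = DMSO wells lacking glucose-6-phosphate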
# APOBEC3G confirm – APOBEC3G (human) deaminase inhibition, confirmed. 890 compounds, 72% hits. recombinant A3G ssDNA deaminase, UDG/FAM-TAMRA fluorescence. AID 493152. shares compounds with APOBEC3G inh. inhibition, % at 20 µM;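 active means inhibition reaching a set limit in any replicate at 20 µM, the limit being 80% of the first screen's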
# UDG ctr A3G – counter-screen for APOBEC3G inhibitors: E. coli UDG. shares compounds with APOBEC3G inh. UDG counterscreen, FAM/TAMRA oligo fluorescence. inhibition, % at 20 µM. 710 tested, under 10 active. AID 504715;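 active means compounds giving 40% or more inhibition at 20 µM in any one of the three replicates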;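 further: plate controls were DMSO wells with UDG and oligo for no effect and DMSO wells lacking both for full effect; inhibitors lower the FAM signal released by uracil excision and alkaline cleavage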
# PfGluPho conf – confirmation of Plasmodium falciparum G6PD inhibitors. shares compounds with PfGluPho inh. recombinant PfGluPho, NADPH-diaphorase-resazurin fluorescence. inhibition, % at 20 µM. 2,400 compounds, 34% hits. AID 504753;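 active means inhibition of at least 50% at 20 µM in any single replicate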;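 further: 0% = DMSO with substrate and 100% = DMSO lacking glucose-6-phosphate substrate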
# Diaphorase 10uM – diaphorase inhibition or oxidation at 10 uM NADPH. shares compounds with PfGluPho inh. diaphorase-coupled resazurin reduction, fluorescence, NADPH 10 uM. inhibition, % at 20 µM. 820 compounds, 39% hits;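 active means average inhibition reaching 50% or more with the compound at 20 µM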;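 further: resorufin red fluorescence formed as diaphorase reduces resazurin using NADPH; 0% = DMSO with enzyme and 100% = DMSO without enzyme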
# Diaph ctr 30uM – inhibits diaphorase or oxidizes, flagging false PfG6PD hits; inhibition, % at 20 µM; AID 504863; Diaphorase/resazurin coupled assay, resorufin fluorescence, 30 uM NADPH; 820 compounds, 29% hits; shares compounds with PfGluPho inh;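 active means inhibition averaging 50% or more, tested at 20 µM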;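 further: 0% = DMSO with enzyme and 100% = DMSO wells lacking diaphorase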
# * marks the source's active call; other numbers are inactive results; . = not tested or not shown.
SMILES,APOBEC3G inh,APOBEC3A inh,GC-A act,NPR2 activator,Neddyl block,PfGluPho inh,APOBEC3G confirm,UDG ctr A3G,PfGluPho conf,others
Nn1c(SCC(=O)Nc2cccnc2Cl)nnc1-c1ccccc1,46*,1,.,.,-10,62*,63*,-2,50*,Diaphorase 10uM=0;Diaph ctr 30uM=5
O=C(c1nnsc1S(=O)c1ccc(Cl)cc1)N1CCOCC1 (configuration not stated),-8,-1,3,0,-9,15,.,.,.,
CCn1c(SCC(=O)Nc2ccccc2Br)nnc1-c1cnccn1,-3,-2,0,-2,7,40,.,.,.,
O=C(CSc1nnc(-c2cccnc2)n1-c1ccccc1)Nc1ccc2c(c1)OCCO2,.,.,-3,0,.,.,.,.,.,
N#Cc1ccc(N=c2ssnc2Cl)cc1,73*,-2,-17,7,-5,93*,91*,-3,56*,Diaphorase 10uM=-32;Diaph ctr 30uM=-24
Nc1cc(S(=O)(=O)Nc2cc(Cl)ccc2Cl)ccc1N1CCOCC1,48*,1,6,6,0,61*,34*,6,23,
CCOc1cc(N2CCOCC2)c(OCC)cc1NC(=O)COC(=O)c1cc(C)cc(C)c1,-5,-2,20,28,5,23,.,.,.,
COc1cc(-c2coc3c(C(=O)NCc4ccc(OC)c(OC)c4)cccc23)ccc1O,.,.,1,3,6,.,.,.,.,
CN(C)CC(=O)N[C@H]1C[C@@H]2O[C@@H](CO)CC[C@@H]2O[C@@H]1CCc1ccc(C2=CCCCC2)cc1,.,.,-2,-1,.,.,.,.,.,
COc1ccc(O)c(C(=O)C2c3ccccc3C(=O)N2c2ccc(C)cc2)c1 (configuration not stated),75*,-1,-1,-4,1,66*,88*,-5,-6,
Cc1[nH]c(=S)c(C#N)c(C)c1CCC#N,65*,-5,7,-4,5,69*,90*,-5,51*,Diaphorase 10uM=11;Diaph ctr 30uM=-3
Brc1cc2ccccc2[n+](Cc2ccccc2)c1,-8,-5,-1,1,-85,12,.,.,.,
CCN(CC)c1ccc(NC(=O)c2ccccc2)cc1S(=O)(=O)Nc1ccccc1OC,50*,4,4,4,1,74*,48*,1,31,
Cc1cc(C)n2c(=S)[nH]nc2n1,92*,-3,-3,-4,-2,71*,90*,-4,20,
Cc1nnc(SCc2cc(=O)oc3ccc4ccccc4c23)n1Cc1ccccc1,-6,1,-15,-11,34,26,.,.,.,
CC1CCC2(CCC(=O)N2CCCO)CC1 (configuration not stated),.,.,-2,8,.,.,.,.,.,
OCc1ccccc1SSc1ccccc1CO,44*,1,14,16,-1,67*,51*,-3,54*,Diaphorase 10uM=-19;Diaph ctr 30uM=14
CCOC(=O)c1ccc(N=c2ssnc2Cl)cc1,66*,5,11,11,6,88*,79*,0,30,
COc1ccc(Nc2ccc(Nc3ccc(OC)cc3)nn2)cc1,-4,-2,-3,-15,-11,0,.,.,.,
COC(=O)c1ccccc1NC(=O)c1sc(=S)n(C)c1N,40*,-1,8,-16,-14,63*,41*,4,40,
CN1CCN(C(=S)C(=O)Nc2ccc(Br)cc2)CC1,80*,6,-2,5,2,81*,70*,-2,74*,Diaphorase 10uM=-9;Diaph ctr 30uM=-4
Oc1ccc(-c2cn3c(n2)SCC3)cc1O,59*,3,-8,-2,-7,63*,76*,-4,89*,Diaphorase 10uM=21;Diaph ctr 30uM=19
COC(=O)[C@]12C[C@H](CC(=O)NCC3CCCCC3)C(=O)N(Cc3cccc4ccccc34)C1=C[C@H](C1CCCC1)O[C@@H]2C,.,.,-4,-3,.,.,.,.,.,
COc1ccc(OC)c(NC(=O)Nc2c(O)ccc3ccccc23)c1,6,-1,-5,-8,6,53,.,.,.,
CCOC(=O)c1sc(NC(=O)C(C)C)c(C#N)c1C,57*,3,7,-4,-137,68*,64*,-3,34,
SMILES,APOBEC3G inh,APOBEC3A inh,GC-A act,NPR2 activator,Neddyl block,PfGluPho inh,APOBEC3G confirm,UDG ctr A3G,PfGluPho conf,others
Fc1cccc(Nc2nc3ccccc3n3nnnc23)c1,-8,-5,0,-6,.,-14,.,.,.,
CSc1nc(=NC(C)=O)ss1,51*,-2,9,9,0,68*,43*,0,38,
COc1ccccc1N1CCN(C(=O)c2cc3c(C)nn(-c4ccccc4)c3s2)CC1,.,.,4,6,.,.,.,.,.,
CCN(CC)C(=O)c1sc2nc(N3CCOCC3)c3c(c2c1N)CCCC3,49*,0,28,26,-180,76*,23,.,10,
CCOC(=O)c1c(NC(=O)c2ccccc2Cl)sc2c1CCc1ccccc1-2,57*,-1,-4,0,28,72*,75*,-3,28,
O=C(CCc1ccccc1)N[C@H]1[C@@H](OC(=O)c2cnccn2)CCC[C@]12C(=O)N(Cc1ccccc1)c1ccccc12,.,.,-12,-1,.,.,.,.,.,
COC(=O)c1ccc(CCc2cc(O)ccc2O)cc1,.,.,.,.,8,59,.,.,10,
C=CCSc1nnc(NC(=O)c2ccc(N3CCCC3=O)cc2)s1,-5,2,0,3,-100,-10,.,.,.,
CC(C)(C)C1=Nn2c(nnc2-c2n[nH]c3c2CCC3)SC1,49*,-3,1,8,-4,60*,71*,-7,12,
COc1ccccc1/C=C/C(=O)Nc1cccnc1Cl,-4,-3,-1,-1,10,5,.,.,.,
O=C(CCc1nc(-c2ccccc2F)no1)NCCc1ccc(F)cc1,.,.,2,4,.,.,.,.,.,
CCOc1ccc(C(=S)NC2CCCCC2)cc1OCC,56*,-1,2,1,-5,65*,49*,-1,23,

# Source: PubChem (Sanford-Burnham Center for Chemical Genomics)
